8 compounds from PubChem BioAssay (NCI) can be followed below.

The panel holds about 83,000 compounds, 20% with a hit somewhere; the sample as a whole holds those more often.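 Activity criterion: percent growth below 10, measured after cells in 96-well plates were exposed to a single compound concentration for 48 hours.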 Unmarked numbers belong to inactive results. Calls of active or inactive are those of the source.

Common to all, as to test: NCI-60 one-dose screen, 48 h (100 = growth as untreated, 0 = no growth, -100 = all killed)
Common to all, as to conditions: 10 µM unless noted

For test [1], the system named is HCT-15 colon.
For test [2], the system named is HT29 colon.
Test [3] relates to SNB-75 CNS.
The test system of test [4] is SNB-19 CNS.
Test [5] has as its system U251 CNS.
For test [6], the system named is PC-3 prostate.
Test [7] has as its system UACC-62 melanoma.
For test [8], the system named is LOX IMVI melanoma.
The subject of test [9] is SK-MEL-28 melanoma.
Test [10] relates to SK-MEL-2 melanoma.
Test [11] concerns EKVX NSCLC.
In test [12] the test system is SN12C renal.
The subject of test [13] is UO-31 renal.
The test system of test [14] is TK-10 renal.
The test system of test [15] is ACHN renal.
Test [16] relates to CAKI-1 renal.
For test [17], the system named is A498 renal.
Test [18] relates to CCRF-CEM leukemia.
For test [19], the system named is MOLT-4 leukemia.
In test [20] the test system is SK-MEL-5 melanoma.

As to `CCN1CCN(Cc2cn(-c3ccc(S(N)(=O)=O)cc3)nn2)CC1`, the growth is 104% in [1]; 102% in test [2]; 95.6% in [3]; 105% in [4]; 109% in test [5]; 97.8% in [6]. The growth in test [7] was 98.1%; in [8], 102%; in [9] it was 116%; in test [10], 115%; in [11] it was 103%; in test [12], 104%. For the same compound, the growth was 94% in test [13]; 108% in [14]; 108% in test [15]; 96.5% in [16]; 103% in [17]; 104% in test [18]. Also, in [19], the growth is 104%.
As to `COc1ccc(S(=O)(=O)NCCCNc2nccc(-c3cn(C(C)(C)C)nc3-c3ccc(Cl)c(OC)c3)n2)cc1`, the growth in test [1] is 78.5%; in test [2] it was 81%; in test [3], 50.5%; in test [4] it was 96.3%; in test [5], 98.9%; in test [6] it was 58.3%. For the same compound, the growth in [20] was 85.8%; in test [7], 61.2%; in [8], 72.7%; in test [10], 89.7%; in test [11], 47.2%; in test [12] it was 57.1%. The growth was 44.5% in [13]; 60.3% in test [14]; 84.6% in [15]; 25.5% in [16]; 58.7% in test [17]; 60.6% in test [19].
Regarding `NS(=O)(=O)c1ccc(Nc2nc(N/N=C/c3c[nH]c4ccccc34)nc(Nc3ccccc3)n2)cc1`, the growth in [1] was 75.5%; in test [2], 31.6%; in test [3], 70.8%; in test [4], 56.7%; in test [5] it was 28.1%; in test [6], 26%. Also, the growth is 39.8% in [20]; 38.3% in test [7]; -10.6% (active) in test [8]; 67.3% in test [10]; 67.4% in [11]; 40.2% in [12]. In addition, the growth was 49.2% in test [13]; 94.7% in test [14]; 81.2% in test [15]; 51.2% in test [17]; 12.9% in test [18]; 19.9% in [19].
Turning to `O=S(=O)(Oc1ccc(-c2nnc(Nc3ccccc3)s2)cc1)C(F)(F)C(F)(F)C(F)(F)C(F)(F)C(F)(F)C(F)(F)F`, the growth is 98.7% in test [1]; 109% in [2]; 99.9% in test [3]; 101% in test [4]; 107% in test [5]; 110% in [6]. The growth was 90.8% in test [7]; 99.8% in test [8]; 105% in [9]; 106% in test [10]; 99.1% in test [11]; 98.7% in [12]. The growth in test [13] was 98.2%; in test [14], 109%; in [15], 103%; in [16] it was 92.7%; in test [17], 99.5%; in test [18] it was 102%. For the same compound, the growth in test [19] is -29.1% (active).
With `Fc1ccc(-c2cc3nc(C(Cl)Cl)nc(-c4ccc(F)cc4)n3n2)cc1`, the growth in test [1] was 8.52% (active); in [2] it was -6.96% (active); in test [3] it was -11.6% (active); in [4], 1.89% (active); in test [5] it was -39.8% (active); in test [6], 16.8%. Besides, the growth in [7] was 44%; in test [8], 55.7%; in [9], -5.14% (active); in [10], 108%; in test [11] it was 7.26% (active); in test [12], 49.2%. Besides, the growth in test [13] is 29.3%; in [14], 13.2%; in test [15], -41.1% (active); in test [16] it was -18.3% (active); in [17] it was -53.1% (active); in [18], 33.1%. Moreover, in [19], the growth was 12.4%.
Take `CC(C)(O)c1cncc(-c2ccc3ncnc(NCc4ccccc4)c3c2)c1`: the growth is 103% in [1]; 96.7% in test [2]; 31% in [3]; 91.8% in test [4]; 109% in test [5]; 84.1% in test [6]. Also, the growth is 87.6% in test [20]; 84.3% in test [7]; 57.2% in [8]; 107% in test [10]; 32.7% in test [11]; 57.6% in [12]. Moreover, the growth in test [13] was 37.1%; in test [14] it was 42.8%; in test [15], 66.4%; in test [16] it was 42.6%; in test [17], 5.8% (active); in test [19], 98.6%.
As to `NS(=O)(=O)c1ccc(-n2cc(CN3CCCCC3)nn2)cc1`, the growth in [1] was 107%; in test [2], 96.7%; in test [3], 92.8%; in test [4] it was 102%; in test [5], 104%; in test [6], 98.9%. Also, the growth in [7] is 97.4%; in [8], 101%; in [9] it was 109%; in test [10] it was 109%; in test [11] it was 101%; in test [12] it was 100%. Also, the growth in test [13] is 82.2%; in [14], 102%; in test [15] it was 107%; in test [16], 92.6%; in test [17], 93.6%; in test [18], 108%. The growth in test [19] was 98.5%.
As to `NC(N)=Nc1ccc(Oc2cccc(Nc3cccc(C(F)(F)F)c3)c2)cn1`, the growth is -64.9% (active) in test [1]; 14.6% in test [2]; 33.5% in [3]; 1.17% (active) in test [4]; -62.7% (active) in test [5]; -74.8% (active) in test [6]. Also, the growth in [7] was -16.2% (active); in test [8], -90.3% (active); in [9], 31.5%; in test [10], 64.8%; in [11], 2.37% (active); in test [12] it was -13.7% (active). Besides, the growth is 42.8% in test [13]; 70% in test [14]; 37.8% in test [15]; 27.2% in test [16]; 18.1% in test [17]; -9.05% (active) in test [18]. The growth in test [19] is 0.007% (active).
